Sampled rows, rich in hits. Any-hit rate of the full collection: about 10%.
LMNA splice mod – qHTS Assay for Modulators of Lamin A Splicing. HeLa LMNA splicing GFP/RFP minigene ratio, 48 h. Potency, µM (doses to about 46.1 µM), hits mostly inhibitors. 0.01% of 200,000 active. AID 1487, 2009; active = well fitted inhibition curve with a large enough effect in the signal ratio, with a control signal flat, not every such curve was filed as active; inconclusive = small, poorly fitted or top-dose-only effect, or effect the other way, or a change in a side signal; the % refers to the signal ratio
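Read-out is the ratio of GFP to DsRed2 object intensity, acquired by 488 nm laser-scanning cytometry on HeLa lamin A-EGFP minigene reporter cells. Compound incubation 48 hrs at 37 °C in Opti-MEM with 2% FBS; DMSO 0.5% final.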
Luc counter – Counterscreen for Luciferase (Kinase-Glo TM) Inhibition; Potency, µM (titrated, usually from 38.3 µM), actives largely listed as inhibitors; AID 1379, 2008; 0.28% of 200,000 active; Luciferin 4-monooxygenase (Photuris pensylvanica), Q27757; Kinase-Glo luciferase, ATP luminescence, 8 min; active = well fitted inhibition curve with a large enough effect; inconclusive = small, poorly fitted or top-dose-only effect; also: nearly all actives have a fitted effect of over 60% in size
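Inhibition of Kinase-Glo luciferase light generation was assessed at 10 uM ATP in pH 7.2 imidazole buffer, with luminescence measured after eight minutes at ambient temperature.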
HPGD block – qHTS Assay for Inhibitors of HPGD (15-Hydroxyprostaglandin Dehydrogenase); 15-hydroxyprostaglandin dehydrogenase [NAD(+)] (Homo sapiens), P15428; Potency, µM, actives largely listed as inhibitors; 4.3% of 150,000 active; purified HPGD, NADH fluorescence kinetic, PGE2 substrate; AID 894, 2007
Target sequence (P15428 whole entry, looked up): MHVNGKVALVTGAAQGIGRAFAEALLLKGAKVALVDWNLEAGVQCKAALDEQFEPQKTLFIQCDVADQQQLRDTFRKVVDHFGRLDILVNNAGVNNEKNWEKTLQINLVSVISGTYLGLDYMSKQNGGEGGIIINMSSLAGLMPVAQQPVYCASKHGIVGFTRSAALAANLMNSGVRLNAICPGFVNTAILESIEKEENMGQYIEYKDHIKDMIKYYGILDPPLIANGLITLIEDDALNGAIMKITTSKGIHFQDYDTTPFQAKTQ
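NADH formation kinetics: reaction with 30 uM PGE2 and 1 mM NAD+ (final), 20 nM enzyme, Tris-HCl pH 8 with Tween 20, after 15 min compound preincubation at room temperature. Fluorescence change, last versus first of five reads.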
IMPase inh – qHTS Assay for Identifying the Cell-Membrane Permeable IMPase Inhibitors | AID 901, 2007 | 120,000 tested, under 10 active | CHO-M1 cells, IP1 accumulation, HTRF TR-FRET ratio | inhibition (IP1 accumulation), % at 46.1 µM; active = well fitted curve in the direction sought with a large enough effect in the signal ratio, not every such curve was filed as active; inconclusive = small, poorly fitted or top-dose-only effect, or a change in a side signal; inactive = no such curve, though single readings can be large or run the other way; the % refers to the signal ratio;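 also: cells stimulated with carbachol in lithium chloride buffer; higher means more IMPase inhibition seen as more IP1 and lower FRET ratio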
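Elevated IP1 in lysates lowers TR-FRET signal (665/620 ratio and 620 channel reported). Cells were CHO-M1, given carbachol (50 uM as added) plus 50mM LiCl, pH 7.4, 30 min, 37C; compounds titrated up to 46 uM; AC50 by Hill equation.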
ALDH1A1 block – qHTS Assay for Inhibitors of Aldehyde Dehydrogenase 1 (ALDH1A1). Aldehyde dehydrogenase 1A1 (Homo sapiens), P00352. Purified ALDH1A1, NADH fluorescence, propionaldehyde substrate. Potency, µM (titrated, usually from 75.3 µM), most hits filed as inhibitors. 7.3% of 220,000 active. AID 1030, 2008
Target sequence (P00352 whole entry, looked up): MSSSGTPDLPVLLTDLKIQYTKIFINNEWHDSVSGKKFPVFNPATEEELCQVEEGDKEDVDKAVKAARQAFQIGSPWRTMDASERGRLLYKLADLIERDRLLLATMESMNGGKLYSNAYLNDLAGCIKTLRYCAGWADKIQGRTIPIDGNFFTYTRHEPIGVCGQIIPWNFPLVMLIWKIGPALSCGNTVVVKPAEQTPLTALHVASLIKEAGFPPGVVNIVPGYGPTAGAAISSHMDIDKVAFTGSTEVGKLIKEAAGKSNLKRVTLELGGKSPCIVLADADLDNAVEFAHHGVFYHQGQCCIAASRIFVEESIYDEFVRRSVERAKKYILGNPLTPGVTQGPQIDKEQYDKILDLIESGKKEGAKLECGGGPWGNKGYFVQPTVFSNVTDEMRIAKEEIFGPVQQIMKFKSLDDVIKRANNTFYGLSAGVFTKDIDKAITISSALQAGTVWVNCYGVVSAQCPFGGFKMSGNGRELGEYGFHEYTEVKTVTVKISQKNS
PNC inhibitor – High Content Assay for Compounds that inhibit the Assembly of the Perinucleolar Compartment. PC3M PTB-GFP, PNC prevalence imaging, 16 h; active compounds read low. activity change (PNC), negative = inhibition, % at 10 µM. 3.1% of 140,000 active. AID 2417, 2010;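 active = readout at or below -70, meaning at least 70% loss of cells showing the perinucleolar compartment, a nuclear body marking cancer cells; inconclusive = readout between -30 and a set limit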
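PC3M cells stably expressing PTB-GFP, 750–1000 cells/well, treated 16 h at 37 °C with compound (23 nl of library stock), in duplicate. After paraformaldehyde fixation and Hoechst stain, imaged at 20x; PNC prevalence scored by image analysis.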
A number is an active result; – = inactive; ? = inconclusive; · = no result shown; [ ] = remark or other dose. Unless noted, calls follow the shape of the dose curve; as a rule, active = well fitted inhibition curve with a large enough effect (not every such curve was filed as active); inconclusive = small, poorly fitted or top-dose-only effect, or another doubt; inactive = no such curve, though single readings can be large or run the other way.

SMILES | LMNA splice mod | Luc counter | HPGD block | IMPase inh | ALDH1A1 block | PNC inhibitor
COc1cccc(OCCn2c(-c3ccc(Cl)cc3)nc3ccccc3c2=O)c1 | · | · | · | – | · | ·
CC(Sc1nnc(-c2ccccc2)c(-c2ccccc2)n1)C(=O)N1CCc2ccccc21 (stereo not given) | – | · | · | – | 7.08µM | ?
CC(C)Nc1nc(SC(C)C(=O)Nc2ccccc2)nc(N(C)C)n1 (stereo not given) | – | – | · | · | – | ·
Cc1ccc(NC(=O)CSc2nc(=O)n(Cc3ccco3)c3c2CCC3)cc1F | – | · | · | · | · | ·
Cc1ccc(NC(=O)CSC2=C(C#N)C(c3ccc4c(c3)OCO4)CC(=O)N2)cc1C (stereo not given) | ? | – | – | – | – | -100
C[C@@H]1CC2(OC3C[C@@]4(C)C5=CC[C@H]6C(C)(C)C(O[C@@H]7OC[C@@H](O)[C@H](O)[C@H]7O)CC[C@@]67C[C@@]57CC[C@]4(C)C31)OC(O)C1(C)OC21 (stereo not given in full) | · | · | – | · | ? | ·
O=C1CCCCCN1CSc1nc2ccccc2s1 | – | – | – | – | 12.6µM | –
COc1ccc(CCNC(=O)C(=O)NCCOc2ccccc2Cl)cc1OC | – | – | – | · | ? | –
CCC(C)NC(=O)CN1C(=O)c2cccnc2Oc2ccc(C)cc21 (stereo not given) | – | · | · | · | · | ·
Cc1nn(-c2nnc(C)c(=O)[nH]2)c(C)c1SCC(=O)Nc1ccc(F)cc1 | – | – | – | – | ? | –
COc1ccc(CCNC(=O)CN(c2ccc(OC)c(OC)c2)S(C)(=O)=O)cc1 | – | – | – | – | – | -139
O=S(=O)(c1cc(Cl)ccc1Cl)N1CCCC1 | – | – | – | – | 0.089µM | ?
Cc1c(C(=O)c2ccccc2)c2ccccn2c1CCc1ccccn1 | ? | – | · | · | 11µM | ·
CCOC(=O)c1c(NC(=O)COc2ccc(CC)cc2)sc2c1CCCC2 | – | · | · | · | · | ·
CC(C)CNS(=O)(=O)c1ccc(OCC(=O)Nc2ccc(F)cc2F)cc1 | – | – | – | – | – | -82.7
O=C(CCN1CCC(c2ccccc2)C1)c1ccccc1 (stereo not given) | ? | – | – | – | 1.4µM | –
O=C(O)C12C[C@H]3C[C@@H](C1)CC(n1ncc(N4CCN(c5ccccc5)CC4)c(Cl)c1=O)(C3)C2 | – | – | – | · | 1.26µM | –
Cc1cccc(CN2CCc3c(OCC(=O)N4CCCc5ccccc54)cccc3C2=O)c1 | ? | – | – | – | 16µM | –
CCOC(=O)c1ccccc1NC(=O)CSc1ncc(C(=O)OCC)c(N)n1 | – | – | – | – | 20µM | –
S=c1[nH]nc(-c2n[nH]c3c2CCC3)n1/N=C/C=C/c1ccco1 | · | · | · | · | 7.1µM | ·
CC(C)Oc1cccc(C(=O)NC(=S)Nc2ccccc2)c1 | ? | – | – | · | 10µM | -101.1
CCN1CCN(C(=O)Cn2c(-c3cccs3)cc3cc(Cl)ccc32)CC1 | – | · | · | · | · | ·
CCN1C(=O)c2ccccc2Sc2ccc(NC(=O)COc3ccc(Cl)cc3)cc21 | – | · | · | · | · | ·
Cc1c(C(=O)Nc2ccc(Cl)cc2)c2ccccn2c1CCc1ccncc1 | ? | – | ? | – | ? | -85
CCOC(=O)CNC(=O)N1CCCN(S(=O)(=O)c2ccc3c(ccn3CC)c2)CC1 | – | · | · | · | · | ·
SMILES | LMNA splice mod | Luc counter | HPGD block | IMPase inh | ALDH1A1 block | PNC inhibitor
Cc1cc(C)c2cc(C#N)c(NCCCNC(=O)CCC(=O)O)nc2c1 | – | – | ? | – | ? | -87.2
Cc1ccc(OCC(=O)NCc2cccs2)cc1 | – | – | 22µM | – | – | ?
Cc1nn2c(C)c(C(=O)N3CCN(c4ccc(Cl)cc4)CC3)cnc2c1-c1ccc(F)cc1 | – | · | · | · | · | ·
COc1cccc(C(=O)Nc2ccc(NC(=O)C(C)(C)C)cn2)c1 | – | – | – | – | – | -84
CCOC(=O)c1cc(=O)[nH]c2ccccc12 | – | – | · | · | – | ·
O=C(CCCOc1ccc(Cl)cc1)N1CCCCCC1 | – | – | 2.2µM | – | 7.9µM | -99
COc1cccc(CS(=O)(=O)c2nnnn2CC(C)C)c1 | · | – | – | · | ? | ·
CCC/C=C(\CCC)C(NS(=O)(=O)c1ccc(Cl)cc1)c1ccccc1 (stereo not given) | · | – | – | · | – | ·
CSc1nc(N)c2ncn([C@@H]3O[C@@H](COP(=O)(O)OP(=O)(O)O)[C@@H](O)[C@H]3O)c2n1 | · | · | · | – | · | ·
CCCn1c2ccccc2c2nnc(SCc3[nH]c(=O)[nH]c3C(=O)CCCCC(=O)OCC)nc21 | – | – | – | – | ? | –
COC(=O)c1c(C)oc2ccc(N(C(=O)Oc3ccccc3)S(=O)(=O)c3ccc(C(C)(C)C)cc3)cc12 | · | · | · | – | · | ·
COC(=O)c1ccc(OCC2c3cc(OC)c(OC)cc3CCN2C(=O)c2ccc(F)cc2)cc1 (stereo not given) | – | · | · | · | · | ·
COc1ccc(NC(=O)CN2CCN(CC(=O)Nc3ccc(OC)c(OC)c3)CC2)cc1 | – | – | – | – | ? | ?
CN(C(=O)COc1ccccc1C(=O)NCCc1ccccc1)c1ccccc1 | – | – | – | · | – | -100
CCCCn1c(=N)c(S(=O)(=O)c2ccc(C)cc2)cc2c(=O)n3cc(C)ccc3nc21 | – | · | · | · | · | ·
CCOC(=O)c1cc(-c2ccc(OC)cc2)n(CCC(=O)NCc2ccc(OC)cc2)c1C | – | · | · | · | · | ·
O=C(C1=C[C@@H](C2CCCCC2)C[C@@H](OCCCCO)O1)N1CCN(Cc2ccccc2)CC1 | · | · | · | · | 16µM | ·
COc1cccc([C@@H]2Oc3ccc(Br)cc3C[C@H]2OC(=O)Nc2ccc(OC(F)F)cc2)c1 | · | – | – | · | – | ·
CC(C)(C)c1ccc(S(=O)(=O)/C=C/C#N)cc1 | ? | – | 10µM | · | 0.112µM | ·
O=C(O)/C=C\C(=O)Nc1ccc2c(c1)C(=O)c1cc(F)ccc1-2 | · | –[7.66 µM] | – | · | ? | ·
CCN1CCN(C(=O)Nc2cc(Cl)ccc2OC)CC1 | – | – | · | · | – | ·
CCOC(=O)c1ccc2c(c1)N(CC(=O)Nc1ccc(C)cc1C)C(=O)c1ccccc1S2 | – | · | · | · | · | ·
CCCc1nn2c(=O)cc(COC(=O)c3ccccc3NC(=O)C3CCCCC3)nc2s1 | – | · | · | · | · | ·
COC(=O)C1Sc2[nH]c(=O)sc2C2c3ccccc3OC(=O)C12 (stereo not given) | – | – | – | – | ? | –
COc1ccc(C2N(C(=O)N3CCOCC3)CCN2S(=O)(=O)c2ccc(C)cc2)cc1 (stereo not given) | – | – | – | – | – | ?
SMILES | LMNA splice mod | Luc counter | HPGD block | IMPase inh | ALDH1A1 block | PNC inhibitor
CCn1c(SCC(=O)N/N=C/C(C)=C\c2ccco2)nnc1-c1ccccc1 | – | – | – | · | ? | –
C/C(=C\C[Si](C)(C)C)CC[C@H](O)C1=CCCCC1=O | · | – | – | · | – | ·
O=C(CSc1nnnn1-c1cccc2ccccc12)Nc1ccc(N2CCOCC2)c(Cl)c1 | – | – | – | – | 1.78µM | –
O=C1[C@H]2[C@H]3[C@H](O)[C@H](O)C/C(=N/OC[C@@H](O)COCc4ccco4)[C@H]3CC[C@@H]2C(=O)N1Cc1ccc2c(c1)OCO2 | · | · | · | · | –[13.5 µM] | ·
O=C(O)c1ccc(NS(=O)(=O)/C=C/c2ccccc2)cc1O | – | – | – | – | 10µM | –
CCn1c(SCC(=O)Nc2ccc3c(c2)oc2ccccc23)nnc1-c1ccc(N)cc1 | ? | – | ? | – | 25.1µM | ?
COc1ccc(CCC(=O)NC2CC(=O)N(c3ccc(OC)cc3)C2)cc1 (stereo not given) | – | · | · | · | · | ·
